The full list was thinned out, with hits kept by preference.
LmPK inhibitor – inhibitors of Leishmania mexicana pyruvate kinase; Q27686; purified LmPK, Kinase-Glo ATP luminescence, 1 h; Potency, µM (doses to about 57.5 µM), usual class: inhibitors; hit rate 0.37% among 290,000; AID 1721
Target sequence (Q27686 whole entry, looked up): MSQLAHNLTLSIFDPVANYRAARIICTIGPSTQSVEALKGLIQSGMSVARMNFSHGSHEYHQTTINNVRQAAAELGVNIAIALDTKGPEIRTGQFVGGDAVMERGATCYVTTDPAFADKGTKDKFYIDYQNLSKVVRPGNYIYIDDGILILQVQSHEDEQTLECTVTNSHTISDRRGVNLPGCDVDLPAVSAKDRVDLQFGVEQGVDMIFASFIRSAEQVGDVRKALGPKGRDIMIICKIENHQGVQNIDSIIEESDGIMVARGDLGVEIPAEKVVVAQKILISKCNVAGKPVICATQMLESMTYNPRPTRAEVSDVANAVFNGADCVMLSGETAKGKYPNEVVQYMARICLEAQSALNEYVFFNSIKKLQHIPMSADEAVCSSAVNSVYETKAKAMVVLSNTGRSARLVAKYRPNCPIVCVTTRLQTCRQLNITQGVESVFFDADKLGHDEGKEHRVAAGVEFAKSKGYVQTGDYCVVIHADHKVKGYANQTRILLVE
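ATP generated from ADP (0.1 mM) and PEP (0.5 mM) by 0.1 nM LmPK over 1 h at room temperature (pH 7.2 imidazole buffer) was detected by coupled luciferase luminescence. Values were normalized to uninhibited and no-enzyme wells.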
Shiga inhibitor – Shiga toxin inhibition; Vero cells, Shiga toxin protein synthesis inhibition reporter; inhibition, % at 38.7 µM; hit rate 9.2% among 290,000; AID 2315; in the data active = inhibition mostly above about 28%, no sharp cut-off; inactive = mostly below about 43%
Sm TGR inh – inhibitors of Schistosoma mansoni thioredoxin glutathione reductase | Potency, µM (highest dose often 114 µM), usual class: inhibitors | purified TGR, DTNB reduction, TNB absorbance 405 nm | Q962Y6 | AID 485364 | hit rate 3% among 360,000; note: nearly all actives have a fitted effect of over 60% in size
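Kinetic colorimetric format: TGR-catalysed, NADPH-driven DTNB reduction monitored via TNB absorbance. Enzyme dispensed at 20 nM; compound exposure 15 min at room temperature before reaction start.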
Giardia FBPA inh – blocks Giardia fructose-bisphosphate aldolase activity; A8B2U2; hit rate 0.71% among 290,000; purified Giardia FBPA; Potency, µM (titrated, usually from 59.6 µM), most hits filed as inhibitors; note: nearly all actives have a fitted effect of over 55% in size
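Giardia FBPA (40 nM reagent) was preincubated 10 min at RT with compound (up to 57.5 uM final), then substrate plus GAPDH/TPI/NAD/arsenate coupling system with diaphorase/resazurin was added; resorufin fluorescence (525/598 nm) was read after 20 min.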
Cycloheximide cs – counter-screen hit for Shiga toxin inhibitors, cycloheximide | AID 2314 | hit rate 12% among 300,000 | max response, % | cell reporter, cycloheximide protein synthesis inhibition counterscreen; in the data active = max response mostly above about 13%, no sharp cut-off; inactive = mostly below about 14%; note: read at 38.3 µM for the half of the compounds with a filed dose
Tb PYK inh – T. brucei pyruvate kinase inhibition; Potency, µM (top dose mostly 76.8 µM), most hits filed as inhibitors; hit rate 0.12% among 410,000; TbPYK enzyme, Kinase-Glo Plus ATP luminescence, 45 min; Q57TT1; note: nearly all actives have a fitted effect of over 50% in size
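Readout: single end-point luminescence (Kinase-Glo Plus, 10 min). Reaction conditions were TbPYK/substrate plus 130 uM ADP, 45 min at RT, pH 7.2 TEA buffer. No-enzyme wells served as controls, and data were normalized before concentration-response fitting.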
Numbers stand for hits; – = inactive; ? = inconclusive; · = not tested or not shown; + = active, no number; [ ] = another dose, or the depositor's remark. Unless noted, calls come from the whole dose curve; as a rule, active = well fitted curve in the direction sought with a large enough effect; inconclusive = small, poorly fitted or top-dose-only effect, or another doubt; inactive = no such curve, though single readings can be large; an effect the other way counts as inactive or inconclusive.

SMILES | LmPK inhibitor | Shiga inhibitor | Sm TGR inh | Giardia FBPA inh | Cycloheximide cs | Tb PYK inh
Oc1[nH]c2ccc(Br)cc2c1N=NC(=S)N1CCOCC1 | 22µM | – | – | ? | – | ?
COC(CN(C(=O)CCl)C(C(=O)NC1CCCCC1)c1ccccc1C)OC (stereo not drawn) | – | – | 7.08µM | – | – | –
C=CCOc1ccc(C2/C(=C(\O)c3ccc4c(c3)CC(C)O4)C(=O)C(=O)N2CCN2CCOCC2)cc1OCC (stereo not drawn) | – | – | 39.8µM | – | – | –
CCOc1ccc2nc3sc(C(=O)N4CCOCC4)c(N)c3cc2c1 | – | – | – | ? | – | –
CCN1CCN(C(=O)c2cc3c(OC)c(OC)c(OC)cc3[nH]2)CC1 | – | – | – | – | – | –
CCOc1ccc(C(c2c(NC(=O)c3ccccc3)sc(C)c2C)N2CCN(CCO)CC2)cc1 (stereo not drawn) | – | – | – | – | 16 | –
CCOC(=O)c1cnc(SCC(=O)c2ccccc2)nc1N | – | – | – | – | – | –
Oc1cccc(/C=N/Nc2ccc(Cl)nn2)c1 | – | 68.1 | – | – | 41.6 | –
CS(=O)(=O)Nc1cccc(-c2cncnc2Nc2ccc(F)cc2)c1 | · | · | · | – | · | ·
CN1C(=O)C(=Cc2ccc(N3CCOCC3)o2)C(=O)N(C)C1=O | – | – | ? | – | – | –
O=C1NC(=O)/C(=C\c2ccc(N3CCOCC3)o2)N1 | – | – | 8.91µM | ? | – | –
COC(=O)c1cccc(NC(=O)CCc2ccccc2)c1 | – | 57 | – | – | 58 | –
Cc1ccc([C@H]2C[C@@H](O)[C@H](n3cc(-c4ccc(F)cc4)nn3)CN2C(=O)C2CCCCC2)cc1 | · | · | · | · | · | –
Nc1c(C(=O)OCC2CCCO2)c2nc3ccccc3nc2n1-c1ccc2c(c1)OCCO2 (stereo not drawn) | – | 60 | – | ? | 35 | –
CCC(=O)Nc1ccc2c(c1)ncn2CCc1ccccc1 | – | – | – | – | – | –
COc1ccc2nc(NC(=O)CSc3cn[nH]n3)sc2c1 | – | 66 | – | – | 43 | –
O=C(Nc1ncc(Cc2cccc(C(F)(F)F)c2)s1)C1CCCO1 (stereo not drawn) | – | 35 | – | – | 34 | –
O=C1c2ccccc2C(=O)N1CCSC(=S)N1CCOCC1 | – | – | – | – | 26 | –
CC(C)n1nnnc1-c1cccc(Cl)c1 | – | – | – | – | – | –
Cc1ccc2nc(-c3ccc(NC(=O)COC(=O)c4ccc([N+](=O)[O-])o4)cc3)sc2c1 | – | 90.9 | – | – | 53.1 | –
Cc1occc1C(=O)NNC(=O)Nc1ccc(Cl)c(Cl)c1 | – | – | – | – | 13.2 | ?
OCc1ccc(-c2ccc(-c3ccc(CO)s3)o2)s1 | · | 41.6 | · | – | 53.2 | ·
O=C(O)c1ccc2nc(-c3ccccc3)c(-c3ccccc3)nc2c1 | – | 65 | – | – | 56 | –
CCOC(=O)C1=C(C)N(c2ccc(OCC)cc2)C(=O)/C1=C\c1ccco1 | – | – | 17.8µM | – | – | –
CCNc1ncc2nc(-c3ccc(OC)cc3)c(=O)n(C)c2n1 | · | · | · | – | · | ·
SMILES | LmPK inhibitor | Shiga inhibitor | Sm TGR inh | Giardia FBPA inh | Cycloheximide cs | Tb PYK inh
Cc1cccc(Nc2nc(N)nc(CSC(=S)N3CCOCC3)n2)c1 | – | – | – | – | – | –
COc1ccc(/C=C/c2nnc(NC(=O)CC(C)C)s2)cc1 | – | – | – | – | – | –
CCC(C(=O)Nc1ccccc1C(=O)OC)n1c(C)c2cnn(-c3ccccc3)c(=O)c2c1C (stereo not drawn) | · | · | – | · | · | –
Cc1ccc(/C(O)=C2\C(=O)C(=O)N(CCCN3CCOCC3)C2c2ccccc2F)cc1 (stereo not drawn) | · | · | · | · | · | –
Cc1ccccc1-n1c2nc(=O)[nH]c(=O)c-2cc2c(Cl)cccc21 | · | · | – | · | · | –
O=C(O)c1cccc2c1-c1ccccc1/C2=N\Nc1ccccc1 | – | 116 | – | – | 50 | –
CO[C@H]1COC(=O)C/C=C\[C@@H](C)COC(=O)[C@@H](C)NC(=O)C/C=C\[C@@H]1C | · | · | · | –[12.9 µM] | · | ·
CC(C)=C1SC(N2CCCCC2)=NC1=O | – | – | – | – | – | –
O=[N+]([O-])c1ccc(NC(=S)N2CCc3ccccc32)cc1 | – | 41.9 | – | · | – | –
CS(=O)(=O)c1ccccc1COC(=O)Nc1ccc(Cl)cc1 | – | – | – | – | 21 | –
Cc1ccc(S(=O)(=O)/N=C(/c2ccc(F)cc2)N(C)C)cc1 | – | – | – | – | – | –
CN(C)C(=O)Nc1ccc(-n2nc(C(C)(C)C)oc2=O)c(Cl)c1 | · | – | · | – | – | ·
Cc1ccc2sc(N(Cc3cccnc3)C(=O)CCS(=O)(=O)c3ccccc3)nc2c1C | · | · | 35.5µM | · | · | –[15.4 µM]
CCCCn1c(O)c(C(CC)=NCCCN(C)C)c(=O)[nH]c1=O | – | – | ? | – | – | –
CNc1cncc(-c2ccc(OC)c(OC)c2)n1 | · | · | · | · | · | –
Cc1cc(OCc2cc(C(=O)N(C)CCc3cnn(C)c3)no2)cc(C)c1Cl | – | 70 | – | – | 39 | –
CCc1cc2cc(C(=O)Nc3ccc(F)cc3)sc2s1 | – | 76.3 | – | – | 30.2 | –
COc1ccc(OCCn2cnc3ccccc32)cc1 | – | 33 | – | – | 9.5 | –
COc1ccccc1NC(=O)CSc1ccc(-c2cccs2)nn1 | – | – | – | – | – | –
O=C(CSc1cn(Cc2ccccc2)c2ccccc12)NCc1ccc(F)cc1 | – | – | – | – | – | –
CCOC1=C2[C@@H](CN(S(=O)(=O)c3ccc(C)cc3)[C@H]2c2cccc3ccccc23)[C@H]2C(=O)N(C)C(=O)[C@H]2C1 | · | · | · | · | · | –
S=C(NCc1ccccn1)Nc1ccc(Cl)cc1Cl | – | – | – | – | 45 | –
NC(=O)Nc1ccc(Nc2ccccc2)cc1 | – | – | – | – | – | –
C=Cc1ccc(Cn2c(C(=O)O)c(CNCCc3ccco3)c3ccc(C)cc32)cc1 | · | · | 22µM | · | · | –
COc1cc(NC(=O)N2CCC3(CC2)Nc2ccccc2-n2cccc23)cc(OC)c1OC | · | · | – | · | · | –
SMILES | LmPK inhibitor | Shiga inhibitor | Sm TGR inh | Giardia FBPA inh | Cycloheximide cs | Tb PYK inh
CN(C)c1ccc(/C=N/NC(=O)c2ccn(C)n2)cc1 | – | 33.9 | – | – | 32.9 | –
COC(=O)c1c(N2C(=O)[C@H]3[C@@H](C2=O)[C@]2(C(=O)Nc4c2ccc(C)c4C)N2CCC[C@@H]32)sc(C)c1C | – | – | 56µM | – | – | –
O=C(Nc1ccncc1)Nc1cccc(Cl)c1Cl | – | – | – | – | – | –
CCc1ccc(NC(=O)c2ccc3c(O)c(S(=O)(=O)c4ccccc4)c(=O)[nH]c3c2)cc1 | · | · | – | · | · | –
Cc1cccc(-c2nsc(SCC(=O)NCc3ccco3)n2)c1 | – | – | – | – | 23 | –
CCOc1nc2cnccc2n(CC(=O)Nc2cccc(C)c2)c1=O | – | – | – | · | – | –
Cc1ccccc1NC(=O)/C(C#N)=C/c1ccccc1C(F)(F)F | – | – | – | – | – | –
O=C(CN1C(=O)c2cccnc2Oc2ccc(Cl)cc21)NC1CCCC1 | – | – | – | – | – | –

Bioassay records (PubChem)
